TMEM16A act = activates or potentiates the mouse TMEM16A chloride channel; HEK293 TMEM16A/YFP-H148Q/I152L, iodide quench fluorescence; active compounds read low; B-score at 10 µM; 340,000 compounds, 0.3% hits;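 active means fluorescence-ratio B-score plate-corrected deviation score at least 3 library SD below zero, with starting fluorescence score within 5 deviations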;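 further: channel opened by trigger with iodide after compound preincubation; score built on the fluorescence ratio of max minus min over baseline; more negative score means more quench and so TMEM16A activation or potentiation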
ANO1 block = inhibitors of mouse TMEM16A calcium-activated chloride channel; normalized B-score (activity score, 25-100; higher = stronger inhibition) at 10 µM; Q8BHY3; HEK293 TMEM16A/YFP iodide influx fluorescence, ionomycin; AID 588511; 310,000 compounds, 1.2% hits;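 active means ratio plate-corrected score three or more library SD toward inhibition, starting fluorescence score within five deviations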;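 further: score derived from kinetic fluorescence span divided by baseline fluorescence per well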
MEKK2 mut-MEK5 = signal of MEK5 binding to mutant human MEKK2 PB1 domain. bead flow cytometry, Alexa488-MEK5 binding to MEKK2 mutant. percent response, % at 10 µM. 290,000 compounds, 0.35% hits. AID 1530; in the data active means percent response above about 24%, passing the limit was not always enough
NTR1 ag = agonists of human neurotensin receptor NTR1; NTR1-U2OS beta-arrestin-GFP spot imaging, agonist mode; activation, % at 20 µM; 330,000 compounds, 0.17% hits; AID 493036;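 active means activation at or above 40% of the spot to cytoplasm intensity ratio, with at least 20 cells analyzed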
Target sequence (P30989 whole entry, looked up): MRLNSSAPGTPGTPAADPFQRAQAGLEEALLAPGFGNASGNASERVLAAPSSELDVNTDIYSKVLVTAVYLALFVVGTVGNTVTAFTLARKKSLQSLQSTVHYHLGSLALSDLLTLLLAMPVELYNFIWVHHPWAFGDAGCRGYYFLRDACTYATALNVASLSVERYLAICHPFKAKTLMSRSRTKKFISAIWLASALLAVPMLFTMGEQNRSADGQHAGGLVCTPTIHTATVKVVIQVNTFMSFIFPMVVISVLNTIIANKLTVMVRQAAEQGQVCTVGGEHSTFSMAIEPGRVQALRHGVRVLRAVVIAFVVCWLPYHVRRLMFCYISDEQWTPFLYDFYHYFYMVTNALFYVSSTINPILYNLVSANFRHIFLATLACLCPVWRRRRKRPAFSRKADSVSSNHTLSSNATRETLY
MEKK3 PB1 HTS = raises or lowers MEK5 binding to the human MEKK3 PB1 domain; Q99759; 290,000 compounds, 1.4% hits; binding response (% of control), % at 10 µM; AID 1529; bead-based flow cytometry, Alexa488-MEK5 binding to MEKK3; actives lie on both sides; 0 = blocked by unlabeled MEK5, 100 = vehicle;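 active means binding response more than 3 SD above or below the average of its plate-row segment, actives on both sides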;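 further: Alexa488 bead fluorescence after subtracting the streptavidin-only scavenger bead signal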
MEKK2wt PB1 HTS = raises or lowers MEK5 binding to wildtype human MEKK2 PB1 domain; bead flow cytometry, Alexa488-MEK5 binding to MEKK2 WT; actives lie on both sides; binding response (% of control), % at 10 µM; Q9Y2U5; 290,000 compounds, 1.1% hits; AID 1531; in the data active means binding response below about 67% or above about 130%
Large screens that a line does not name were inactive; [ ] = remark or other dose. This is a sample that favours compounds with a hit; in the whole collection about 3.4% have one here.

C=CCn1c(SCc2cccc3ccccc23)nnc1-c1cccnc1	none
CCN(CC)c1ccc(N=Cc2c(C)[nH]c3ccccc23)cc1	MEKK3 PB1 HTS 75[inhibitor]
CN(CC1CCCO1)S(=O)(=O)c1ccc(C(=O)Nc2ccccc2F)cc1 (centres undefined)	none
COc1cc(Cl)c(C)cc1NC(=O)CSc1cc(Cl)ccc1Cl	ANO1 block 100
O=C(NCCCNc1ccc(C(F)(F)F)cc1[N+](=O)[O-])c1ccc(Cl)cc1	ANO1 block 100
CSc1ccc(CN2CCN(C(=O)c3ccc([N+](=O)[O-])cc3)CC2)cc1	none
O=C(Cc1ccc(F)cc1)c1ccc(O)cc1O	none
COc1ccc(O[C@H]2C=C[C@@H](c3ccccc3)O[C@@H]2COC(=O)CC/C(C)=N/OC[C@@H](O)COCc2ccco2)cc1	ANO1 block 25 (no result: TMEM16A act)
COc1cccc(-c2nnc3sc(-c4ccccc4)nn23)c1	none
CC1=CCC(C(=O)O)C(C(=O)Nc2ccc(-c3nc4ccc(C)cc4s3)cc2)C1 (centres undefined)	none
Cc1ccc(NC(=O)c2ccco2)c(NC(=O)c2ccccc2)c1	MEKK3 PB1 HTS 0.0[inhibitor], MEKK2wt PB1 HTS -12.0[inhibitor]
CC(C)(C)c1ccc(C(=O)NCC(=O)NCc2ccccn2)cc1	none (no result: ANO1 block, MEKK2 mut-MEK5, MEKK3 PB1 HTS, MEKK2wt PB1 HTS)
Cc1ccc(OCC(=O)NCCCNC(=O)c2ccncc2)cc1C	none
Oc1ccc(-c2sc(Nc3ccccc3)n[n+]2-c2ccc(F)cc2)cc1	none
Cc1cc(-n2c(=S)sc3c(=O)n(-c4ccc(F)cc4)c(SCC(=O)O)nc32)ccc1Cl	none
Oc1c(Cl)cc(Cl)cc1C=Nc1ccc2c(c1)OCCO2	none
COc1ccc([C@H]2CC(=O)C=C(c3cccc(CO)c3)C2)cc1	none (no result: ANO1 block, MEKK2 mut-MEK5, MEKK3 PB1 HTS, MEKK2wt PB1 HTS)
CN(C)c1ccc(/C=C2\CCC/C(=C\c3ccccc3)C2=O)cc1	MEKK2wt PB1 HTS 15 (no result: NTR1 ag)
COc1cccc(CNc2ccc([N+](=O)[O-])cc2Cl)c1O	ANO1 block 25
CC1(c2ccc(OC(F)F)cc2)NC(=O)N(CC(=O)N2c3ccccc3NC(=O)C2(C)C)C1=O (centres undefined)	none (no result: ANO1 block, MEKK2 mut-MEK5, MEKK3 PB1 HTS, MEKK2wt PB1 HTS)
O=S(=O)(Nc1ncccn1)c1cc(Cl)ccc1Cl	none
O=C(CSc1nc2ccccc2o1)Nc1cc(C(F)(F)F)ccc1N1CCOCC1	none
COc1ccccc1N1CCN(C(=O)Nc2cccc(Cl)c2)CC1	none
COc1ccc2cc3c(N)nn(C(=O)C4CCC(C(C)(C)C)CC4)c3nc2c1 (centres undefined)	NTR1 ag 42
Cn1nc(C(=O)NNC(=O)C2CSC3(C)CCC(=O)N23)c2ccccc2c1=O (centres undefined)	none (no result: MEKK2 mut-MEK5, MEKK3 PB1 HTS, MEKK2wt PB1 HTS)
COc1ccc2c(Cl)c(C(=O)N/N=C/c3c(C)[nH]c4ccccc34)sc2c1	MEKK2wt PB1 HTS 48[inhibitor]
CCN1CCN(CCCNC(=O)c2ccc3c(c2)NC(=O)/C(=C\c2cccc(C)c2)S3)CC1	MEKK2wt PB1 HTS 165.0
CCn1cc(C(=O)Nc2ccc(C)cc2[N+](=O)[O-])c(C)n1	none (no result: MEKK2 mut-MEK5, MEKK3 PB1 HTS, MEKK2wt PB1 HTS)
COc1cc(/C=C2\C(=N)N3N=C(N4CCOCC4)SC3=NC2=O)ccc1OC(=O)c1ccccc1	ANO1 block 100
COc1ccc(OC)c(/C=N\NC(=O)CSc2nnc(CCCc3ccc(OC)c(C)c3)o2)c1	ANO1 block 100
O=C(NN=C1CCCCCC1)C(=O)Nc1cccc(Br)c1	none
CS(=O)(=O)Nc1ccc(C(=O)Nc2ccc3c(c2)OCO3)cc1	TMEM16A act -10
COCCn1c(-c2ccc(OC)cc2)cnc1N	MEKK2wt PB1 HTS -6.0
Cc1[nH]c2ccccc2c1/C=N/NC(=O)c1cccc(Br)c1	MEKK2 mut-MEK5 64, MEKK2wt PB1 HTS 42
Cc1cc(NC(=O)c2ccc(Cn3nc(C)c(Br)c3C)o2)no1	none (no result: MEKK2 mut-MEK5, MEKK3 PB1 HTS, MEKK2wt PB1 HTS)
O=C(c1ccc(Oc2ccc([N+](=O)[O-])cc2)cc1)N1CCCCCC1	ANO1 block 25
C[n+]1c2n(c3ccccc31)N=C(c1cc(C(C)(C)C)c(O)c(C(C)(C)C)c1)CS2	ANO1 block 100
CCOc1ccccc1N1CCN(CC(=O)NCCc2ccc(S(N)(=O)=O)cc2)CC1	TMEM16A act -5.5
CCCn1c(O)c(C=Nc2ccccc2)sc1=S	none
Cc1ccc(Cc2c(C)nc3nc(SCC(=O)NCCCN4CCCCCC4)nn3c2C)cc1	MEKK2 mut-MEK5 37, MEKK2wt PB1 HTS 234 (no result: TMEM16A act)
COc1ccc(CNC(=O)Cn2nnc3ccccc3c2=O)cc1	none
Cc1cccc2sc(N(CCCN(C)C)C(=O)c3ccc(C(=O)c4ccccc4)cc3)nc12	MEKK2 mut-MEK5 33.0, MEKK2wt PB1 HTS 168.0
COc1ccc(-c2nn3c(-c4ccccc4)nnc3s2)cc1	none
O=C(NC1CCCN(Cc2ccc(Cl)cc2)C1)c1cnc2ccccn2c1=O (centres undefined)	none
CCc1ccc(CC2S/C(=C(\C#N)C(C)=O)NC2=O)cc1 (centres undefined)	ANO1 block 100
Cn1c(N)c(C(=O)COC(=O)COc2ccc(C#N)cc2)c(=O)n(C)c1=O	none
Cc1nn(-c2ccc(C(=O)N3CCN(S(=O)(=O)c4ccccc4C(F)(F)F)CC3)cc2)c(C)c1Cl	TMEM16A act -5.77 (no result: ANO1 block, MEKK2 mut-MEK5, MEKK3 PB1 HTS, MEKK2wt PB1 HTS)
O=[N+]([O-])c1cccc(NC(=S)NCCc2ccccc2)c1	ANO1 block 100
CN(C)c1ccc(/C=N/c2cc(-c3ccccc3)nn2-c2ccccc2)cc1	none
CCOC(=O)C1=C(c2ccccc2)NC(=O)NC1c1ccc(O)c(Cl)c1 (centres undefined)	TMEM16A act -10.6
COc1ccc(S(=O)(=O)NNC(=O)C2COc3ccccc3O2)cc1[N+](=O)[O-] (centres undefined)	none (no result: MEKK2 mut-MEK5, MEKK3 PB1 HTS, MEKK2wt PB1 HTS)
CC(C)CC(=O)NC(=S)N(Cc1ccccc1)Cc1ccccc1	MEKK3 PB1 HTS 148.0
COCCNC(=O)Cn1ncc2ccsc2c1=O	TMEM16A act -11.2
COc1ccc(-c2csc(=NCCO)n2-c2ccccc2)cc1	ANO1 block 25 (no result: NTR1 ag)
CC1CC(C)CN(C(=O)Cn2ncc3c([nH]c4ccccc43)c2=O)C1 (centres undefined)	none
O=C(NCCN1CCNC1=O)C1CCC(=O)N(Cc2cccc(C(F)(F)F)c2)C1 (centres undefined)	none
CCN1/C(=C2\SC(=S)N(Cc3ccccc3)C2=O)Sc2ccccc21	none
Cc1cc(C)nc(N2CCC(CNC(=O)CCc3ccccc3)CC2)n1	TMEM16A act -7.7
CC(=O)Nc1ccc2nc(SCC(=O)Nc3ccc(N4CCOCC4)c(Cl)c3)sc2c1	none
COc1ccc([C@H]2CC(=O)C=C(c3cccc(C#N)c3)C2)cc1	none (no result: ANO1 block, MEKK2 mut-MEK5, MEKK3 PB1 HTS, MEKK2wt PB1 HTS)
Cc1cccc(NC(=O)CSc2nsc(SCC(=O)Nc3cccc(C)c3)c2C#N)c1	MEKK2wt PB1 HTS 29.0
Cc1ccc(NC(=O)CN2C(=O)S/C(=C/c3ccc(-c4cc(C(=O)O)ccc4C)o3)C2=O)cc1C	ANO1 block 100
